Experimental data published in PubChem BioAssay AID1159580 (chemical genetic matrix, 2015).
Among all 5,500 compounds or so, about 2,000 (36%) were called active. Inconclusive results (about 18%) are left out. No stated cut-off is given here; in the data, active means normalized growth mostly below about 0.91 (no sharp cut-off); inconclusive means no clear call, values can overlap the other calls; inactive means mostly above about 0.92. Some of the results follow.

Test: chemical genetic growth profiling, strain panel (AID 1159580);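 further: tested at 20 µM; growth read once vehicle control cultures reached saturation at 30 °C; 1 = growth at the plate median or of vehicle wells; lower values mean less growth of the strain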
Settings: growth OD

Measured: normalized growth

CC(=O)Oc1cccc(O)c1
inactive: S. cerevisiae deletion strains, locus YJR075W, strain HOC1, hits give low values 1 | S. cerevisiae deletion strains, locus YKL009W, strain mrt4, hits give low values 1.01 | S. cerevisiae deletion strains, locus YKL068W, hits give low values 1 | S. cerevisiae deletion strains, locus YKL085W, strain MDH1 (second series), hits give low values 1 | S. cerevisiae deletion strains, locus YKL085W, strain MDH1, hits give low values 1 | S. cerevisiae deletion strains, locus YKL160W, strain elf1, hits give low values 1.01 | S. cerevisiae deletion strains, locus YKL190W, strain CNB1, hits give low values 1 | S. cerevisiae deletion strains, locus YKR001C, strain vps1, hits give low values 1.02 | S. cerevisiae deletion strains, locus YKR026C, strain gcn3, hits give low values 1.01 | S. cerevisiae deletion strains, locus YKR091W, strain srl3, hits give low values 1.01 | S. cerevisiae deletion strains, locus YLL001W, strain dnm1, hits give low values 1.02 | S. cerevisiae deletion strains, locus YLL026W, hits give low values 1.01 | S. cerevisiae deletion strains, locus YLL041C, strain sdh2, hits give low values 1.01 | S. cerevisiae deletion strains, locus YLR027C, strain aat2, hits give low values 1.03 | S. cerevisiae deletion strains, locus YLR039C, strain RIC1, hits give low values 1.04 | S. cerevisiae deletion strains, locus YLR058C, strain SHM2, hits give low values 1.01 | S. cerevisiae deletion strains, locus YLR102C, strain apc9, hits give low values 1.01 | S. cerevisiae deletion strains, locus YLR113W, strain HOG1, hits give low values 0.982 | S. cerevisiae deletion strains, locus YLR221C, strain rsa3, hits give low values 1.03 | S. cerevisiae deletion strains, locus YLR258W, strain gsy2, hits give low values 1.02 | S. cerevisiae deletion strains, locus YLR262C, strain YPT6 (second series), hits give low values 1.04 | S. cerevisiae deletion strains, locus YLR262C, strain YPT6, hits give low values 1.05 | S. cerevisiae deletion strains, locus YLR268W, strain sec22, hits give low values 1.02 | S. cerevisiae deletion strains, locus YLR320W, strain mms22, hits give low values 1.04 | S. cerevisiae deletion strains, locus YLR330W, strain CHS5, hits give low values 1.01 | S. cerevisiae deletion strains, locus YLR342W, strain FKS1 (second series), hits give low values 1.01 | S. cerevisiae deletion strains, locus YLR342W, strain FKS1, hits give low values 1.03 | S. cerevisiae deletion strains, locus YLR357W, strain rsc2, hits give low values 1.02 | S. cerevisiae deletion strains, locus YLR370C, strain arc18, hits give low values 1.01 | S. cerevisiae deletion strains, locus YLR371W, strain rom2, hits give low values 1 | S. cerevisiae deletion strains, locus YLR384C, strain iki3, hits give low values 1.01 | S. cerevisiae deletion strains, locus YLR418C, strain cdc73, hits give low values 1.05 | S. cerevisiae deletion strains, locus YML016C, strain PPZ1, hits give low values 1.01 | S. cerevisiae deletion strains, locus YML032C, strain rad52, hits give low values 1.02 | S. cerevisiae deletion strains, locus YML120C, strain ndi1, hits give low values 1.01 | S. cerevisiae deletion strains, locus YML124C, strain tub3, hits give low values 1.01 | S. cerevisiae deletion strains, locus YMR058W, strain fet3, hits give low values 1.03 | S. cerevisiae deletion strains, locus YMR078C, strain ctf18, hits give low values 1.02 | S. cerevisiae deletion strains, locus YMR125W, strain sto1, hits give low values 1.03 | S. cerevisiae deletion strains, locus YMR129W, hits give low values 1.01 | S. cerevisiae deletion strains, locus YMR205C, strain PFK2, hits give low values 1.03 | S. cerevisiae deletion strains, locus YMR223W, strain ubp8, hits give low values 1.02 | S. cerevisiae deletion strains, locus YMR231W, strain pep5, hits give low values 1.01 | S. cerevisiae deletion strains, locus YMR263W, strain SAP30, hits give low values 1 | S. cerevisiae deletion strains, locus YMR307W, strain GAS1, hits give low values 0.985 | S. cerevisiae deletion strains, locus YNL067W, strain RPL9B, hits give low values 0.996 | S. cerevisiae deletion strains, locus YNL071W, strain lat1, hits give low values 1.02 | S. cerevisiae deletion strains, locus YNL128W, strain TEP1, hits give low values 1.01 | S. cerevisiae deletion strains, locus YNL183C, strain NPR1, hits give low values 0.938 | S. cerevisiae deletion strains, locus YNL209W, strain ssb2, hits give low values 1.04 | S. cerevisiae deletion strains, locus YNL233W, strain BNI4, hits give low values 0.993 | S. cerevisiae deletion strains, locus YNL248C, strain rpa49, hits give low values 1.03 | S. cerevisiae deletion strains, locus YNL250W, strain rad50, hits give low values 1.06 | S. cerevisiae deletion strains, locus YNL271C, strain bni1, hits give low values 1.01 | S. cerevisiae deletion strains, locus YNL298W, strain CLA4, hits give low values 1.03 | S. cerevisiae deletion strains, locus YNL307C, strain MCK1, hits give low values 1.02 | S. cerevisiae deletion strains, locus YNL322C, strain KRE1 (second series), hits give low values 1.01 | S. cerevisiae deletion strains, locus YNR049C, strain mso1, hits give low values 1 | S. cerevisiae deletion strains, locus YNR052C, strain pop2, hits give low values 1.01 | S. cerevisiae deletion strains, locus YOL006C, strain TOP1, hits give low values 0.999 | S. cerevisiae deletion strains, locus YOL012C, strain htz1 0.912 | S. cerevisiae deletion strains, locus YOL147C, strain pex11, hits give low values 1.01 | S. cerevisiae deletion strains, locus YOR001W, strain rrp6, hits give low values 1.05 | S. cerevisiae deletion strains, locus YOR061W, strain CKA2, hits give low values 1.01 | S. cerevisiae deletion strains, locus YOR069W, strain VPS5, hits give low values 1 | S. cerevisiae deletion strains, locus YOR070C, strain gyp1, hits give low values 1.02 | S. cerevisiae deletion strains, locus YOR080W, strain dia2, hits give low values 1.01 | S. cerevisiae deletion strains, locus YOR083W, strain WHI5, hits give low values 1.01 | S. cerevisiae deletion strains, locus YOR106W, strain vam3, hits give low values 1.02 | S. cerevisiae deletion strains, locus YOR136W, strain idh2, hits give low values 1.02 | S. cerevisiae deletion strains, locus YOR144C, strain elg1, hits give low values 1.01 | S. cerevisiae deletion strains, locus YOR184W, strain ser1, hits give low values 1.03 | S. cerevisiae deletion strains, locus YOR231W, strain MKK1, hits give low values 0.977 | S. cerevisiae deletion strains, locus YOR265W, strain rbl2, hits give low values 1 | S. cerevisiae deletion strains, locus YOR270C, strain vph1, hits give low values 1.07 | S. cerevisiae deletion strains, locus YOR290C, strain snf2, hits give low values 1.01 | S. cerevisiae deletion strains, locus YOR316C, strain cot1, hits give low values 1.01 | S. cerevisiae deletion strains, locus YPL051W, strain arl3, hits give low values 1.04 | S. cerevisiae deletion strains, locus YPL078C, strain atp4, hits give low values 1.03 | S. cerevisiae deletion strains, locus YPL106C, strain sse1, hits give low values 1.01 | S. cerevisiae deletion strains, locus YPL240C, strain hsp82, hits give low values 1.03 | S. cerevisiae deletion strains, locus YPL241C, strain CIN2, hits give low values 1.01 | S. cerevisiae deletion strains, locus YPL256C, strain CLN2, hits give low values 0.951 | S. cerevisiae deletion strains, locus YPR119W, strain clb2, hits give low values 1.01 | S. cerevisiae deletion strains, locus YPR141C, strain kar3, hits give low values 1.01 | S. cerevisiae deletion strains, locus YPR163C, strain tif3, hits give low values 1.02 | S. cerevisiae deletion strains, locus YPR167C, strain met16, hits give low values 1.01 | S. cerevisiae deletion strains, strain wtn01, hits give low values 1.03 | S. cerevisiae strains, strain wild type, hits give low values 1.01
